# Sampled rows, rich in hits. Any-hit rate of the full collection: about 6.7%.
# T cruzi growth: blocks T. cruzi growth in NIH3T3 culture; T. cruzi beta-gal in NIH3T3, GalScreen luminescence, 90 h; inhibition, % at 8.34 µM; actives 5.9% (n = 77,000);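 active = mean inhibition above about 93%, with at least 55% of replicates each passing it, limit read from the data, passing the limit was not always enough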
# C diff growth: inhibitors of Clostridium difficile growth; Clostridium difficile clinical isolate growth, OD600, 24 h; hits give low values; growth activity, negative = inhibition, % at 16 µg/mL (by protocol); actives 0.25% (n = 86,000); AID 1259249;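 active = mean growth activity at or below -80% and every replicate also at or below -80%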;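 note: 0% = DMSO wells and -100% = levofloxacin 16 µg/mL wells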
# Pf Dd2 inh: blocks growth of Plasmodium falciparum Dd2 parasites | P. falciparum Dd2 growth, SYBR Green, 72 h; hits give low values | actives 2.3% (n = 94,000) | activity change, % at 10 µM; in the data active = activity change below about -80%
# Starred values were filed as active, the others as inactive; / = no result given.
SMILES,T cruzi growth,C diff growth,Pf Dd2 inh
COc1ccc(NC(=O)N(C)C[C@H]2OCCCC[C@H](C)Oc3ccc(NC(=O)Nc4ccc(F)cc4)cc3C(=O)N([C@@H](C)CO)C[C@H]2C)cc1,-23,-3,-71
C[C@@H]1CN([C@H](C)CO)C(=O)c2cc(NC(=O)Nc3ccc(C(F)(F)F)cc3)ccc2O[C@@H](C)CCCCO[C@@H]1CN(C)C(=O)NC1CCCCC1,80,1,-75
CCS(=O)(=O)Nc1ccc2c(c1)C(=O)N(C)[C@@H]1CC[C@@H](CC(=O)Nc3ccccc3)O[C@H]1CO2,-14,-2,4
COc1ccc(NC(=O)N2CC3(C2)CN(C(=O)C2CCC2)[C@H](CO)c2c3c3ccc(OC)cc3n2C)cc1,/,-2,-88*
OC[C@H]1[C@@H](c2ccccc2)[C@H](CNCC2CCC2)N1CC1CC1,31,9,-27
COc1ccc(NC(=O)N2CCC3(CC2)CN(C(=O)C2CCC2)[C@H](CO)c2c3c3ccc(OC)cc3n2C)cc1,/,-9,-90*
OC[C@H]1[C@@H](c2ccc(-c3ccccc3F)cc2)[C@H]2CN(Cc3cccnc3)CCCCN21,54,-1,-8
C[C@@H]1CN([C@@H](C)CO)C(=O)Cc2cc(NC(=O)Nc3cccc4ccccc34)ccc2O[C@@H]1CN(C)S(=O)(=O)c1ccccc1,82,1,-3
COc1cccc(C#Cc2cnc3c(c2)C(=O)N([C@H](C)CO)C[C@H](C)[C@@H](CN(C)C(=O)C2CCOCC2)O3)c1,/,0,-81*
C[C@@H]1CCCCO[C@H](CN(C)C(=O)Nc2ccc(C(F)(F)F)cc2)[C@@H](C)CN([C@@H](C)CO)C(=O)c2cc(NC(=O)Nc3ccccc3)ccc2O1,/,-6,-85*
CN(C)C(=O)c1ccc(-c2ccc3c(c2)[C@H]2[C@H](CCN2Cc2ccc4c(c2)OCO4)[C@@H](CO)N3)cc1,53,67,-54
C[C@@H]1CN([C@@H](C)CO)C(=O)c2cc(NC(=O)CCC(F)(F)F)ccc2O[C@@H](C)CCCCO[C@@H]1CN(C)S(=O)(=O)c1ccc(Cl)cc1,39,-7,-86*
CCS(=O)(=O)N1CC2(CN(Cc3ccccc3F)[C@@H](CO)c3[nH]c4cc(OC)ccc4c32)C1,/,-1,-87*
COc1ccc(NC(=O)Nc2ccc3c(c2)[C@@H]2C[C@H](CC(=O)N[C@@H](C)c4ccccc4)O[C@H](CO)[C@@H]2O3)cc1,/,13,-87*
O=C(c1cccc(F)c1)N1CC[C@@H]2[C@H](CO)Nc3ccc(-c4cccc(F)c4)cc3[C@@H]21,43,26,5
COc1ccccc1NC(=O)N1CCCCN2[C@H](CO)[C@@H](c3ccc(C#Cc4ccccc4)cc3)[C@@H]2C1,49,1,-24
COc1ccc(S(=O)(=O)N(C)C[C@@H]2OCc3ccccc3-c3c(n(C)c4ccccc34)C(=O)N([C@H](C)CO)C[C@@H]2C)cc1,72,/,-83*
CCNC(=O)C[C@H]1CC[C@@H]2[C@@H](COc3ccc(NC(=O)Nc4ccccc4OC)cc3C(=O)N2C)O1,18,2,-2
O=C(C[C@@H]1C=C[C@@H](NS(=O)(=O)c2ccc(F)cc2)[C@H](CO)O1)NCCc1ccncc1,12,12,31
CN1c2ccc(-c3cccc(C#N)c3)cc2[C@H]2[C@H](CCN2S(=O)(=O)c2ccccc2F)[C@H]1CO,49,-2,-95*
CO[C@@H]1CN(C)C(=O)c2ccc(NC(=O)c3ccccc3)cc2OC[C@H](C)NC[C@@H]1C,/,/,25
CNC(=O)C[C@@H]1CC[C@H]2[C@@H](COc3ccc(NC(=O)Nc4cccc(F)c4)cc3C(=O)N2C)O1,21,-3,-5
Cc1noc(C)c1NC(=O)Nc1ccc2c(c1)C(=O)N([C@@H](C)CO)C[C@@H](C)[C@@H](CN(C)S(=O)(=O)c1ccc(Cl)cc1)OCCCC[C@@H](C)O2,72,/,-69
COc1ccc(NC(=O)Nc2ccc3c(c2)C(=O)N([C@H](C)CO)C[C@H](C)[C@H](CN(C)S(=O)(=O)c2ccc(C)cc2)OCCCC[C@@H](C)O3)cc1,-7,/,-88*
COc1ccc(CN2CC3(C2)CN(Cc2ccc4c(c2)OCO4)[C@@H](CO)c2[nH]c4cc(OC)ccc4c23)cc1,/,-12,-84*
O=C(C[C@H]1CC[C@H]2[C@@H](COC[C@H](O)CN2C(=O)Nc2ccc(F)cc2)O1)NCCCN1CCOCC1,-62,6,5
CCCNC(=O)N1CC2(CCN(Cc3cccc(OC)c3)CC2)c2c(n(C)c3cc(OC)ccc23)[C@@H]1CO,/,-3,-89*
COc1ccc(S(=O)(=O)Nc2ccc3c(c2)C(=O)N([C@@H](C)CO)C[C@@H](C)[C@@H](CN(C)C(=O)Cc2ccccc2)OCCCC[C@@H](C)O3)cc1,84,-3,-37

# Screens (PubChem)
